Screening results deposited in PubChem by SRMLSC.
A340 absorber: compound absorbs light at 340 nm; compound absorbance at 340 nm, fold over control; fold change at 10 µM; 65,000 tested, under 10 active;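 active = at 10 µM dose, initial 340 nm absorbance at least 2 fold that of control wells; inactive = change under 2 fold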;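 note: initial absorbance extrapolated from kinetic A340 decline of NADH oxidation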
PMK inhibit: S. pneumoniae PMK inhibition. purified PMK, PK/LDH-coupled NADH absorbance 340 nm. inhibition, % at 10 µM. 0.49% of 65,000 active;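 active = top-ranked compounds by inhibition in the single 10 µM screen, taking a fixed number of the strongest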
MK inhibit: S. pneumoniae mevalonate kinase inhibition | purified MK, PK/LDH-coupled NADH absorbance 340 nm | inhibition, % at 10 µM | 0.48% of 65,000 active;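 active = ranked among the strongest by inhibition in the single 10 µM screen, a fixed top-ranked set picked for dose follow-up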
NADH coupling: inhibition of NAD/NADH coupling enzymes, library profiling; 0.02% of 65,000 active; IC50, µM (highest dose often 10 µM); AID 774; coupled PK/LDH NADH assays, four targets;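 active = single-dose screening hits from any of four coupled enzyme assays that gave an IC50 when retested across doses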;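 note: the DPM-DC format reads NADH fluorescence rather than 340 nm absorbance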
DPM-DC inhibit: inhibitors of Streptococcus pneumoniae diphosphomevalonate decarboxylase; purified DPM-DC, PK/LDH coupled NADH fluorescence; calls only at 10 µM; 0.49% of 65,000 active;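 active = the 320 compounds with the highest percent inhibition in the single-dose primary screen, excluding strongly autofluorescent ones, cut at about 32% in these data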;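 note: kinetic rate of NADH fluorescence loss reporting ADP formed by the decarboxylase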
Fluor 339 460: intrinsic fluorescence of library compounds, ex339/em460 – biochemical, MLSMR library, data from DPM-DC assay, artefact control, profiling panel. AID 709. fluorescence fold increase at 10 µM. compound autofluorescence, ex339/em460 nm, NADH buffer; active compounds read high; 1 = no-compound wells, NADH background. 5.5% of 65,000 active;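 active = at 10 µM, mean starting fluorescence two-fold or more over control wells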;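 note: signal is the first read of a kinetic run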
A number is an active result; . = inactive; / = not tested or not shown; + = active, no number. Rows were chosen to be rich in hits. Some 6.8% of all compounds tested hit in one or more screens of this group.

SMILES	A340 absorber	PMK inhibit	MK inhibit	NADH coupling	DPM-DC inhibit	Fluor 339 460
c1ccc(-c2cc3c(-n4cccc4)ncnc3o2)cc1	.	.	.	.	.	3.2
COc1ccc2nc(NC(=O)c3cccc(OCc4c(C)noc4C)c3)sc2c1	.	.	.	.	/	4
COc1ccccc1Oc1c(C)oc2c(CN3CCN(CCO)CC3)c(O)ccc2c1=O	.	.	.	.	/	4
COc1ccc(C2NC(=O)NC3=C2CCc2ccccc23)cc1 (centres undefined)	.	.	.	.	/	3.8
O=c1[nH]c(=O)n(Cc2ccccc2)c2nc(-c3ccco3)cc(C(F)(F)F)c12	.	.	.	.	/	4.9
CCn1cc(C(=O)Nc2nncs2)c(=O)c2cc(F)c(N3CCN(C(=O)c4ccco4)CC3)cc21	.	.	.	.	.	2.4
COc1cc(C(=O)Nc2ccc(-c3nc4cc(C)ccc4o3)c(O)c2)cc(OC)c1OC	.	.	.	.	/	4.67
O=C(Cn1nnc(-c2ccncc2)n1)N(C1CCCCC1)C1CCCCC1	.	.	.	.	.	.
O=C(NCN1C(=O)C2C3C=CC(C3)C2C1=O)Nc1nccs1 (centres undefined)	.	.	.	.	.	.
CCCCC(=O)Nc1ccc2oc(-c3ccncc3)nc2c1	.	.	.	.	/	3.7
CCOC(=O)c1oc2ccc3c(c2c1C)C(=O)CC1(CCN(C(=O)OCC)CC1)O3	.	.	.	.	.	.
COc1ccc(-c2cn3c(C)c(C(=O)Nc4cc(NC(C)=O)ccc4OC)sc3n2)cc1	.	.	.	.	/	3.4
CCN(CC)S(=O)(=O)c1ccc2c3c(cccc13)C(=O)N2	.	.	.	.	/	2.2
CCn1c(=NC(=O)CSC(C)=O)sc2ccccc21	.	.	.	.	.	.
CCc1c(C)c2ccc(OCC(=O)N(C)C)c(C)c2oc1=O	.	.	.	.	/	3.54
COc1ccc(-c2nc(C#N)c(NCc3ccc(F)cc3)o2)cc1OC	.	.	.	.	/	3.9
CCn1c(/C=N/n2cnnc2)nc2ccccc21	.	.	.	.	/	2.1
Cc1cc2n(n1)C(c1ccco1)Nc1ccccc1-2 (centres undefined)	.	.	.	.	.	.
CCOC(=O)Cc1csc(NC(=O)COc2ccc(N(C)S(=O)(=O)c3cccs3)cc2)n1	.	.	.	.	.	.
CC1CCN(c2nc3c(c(=O)[nH]c(=O)n3C)n2Cc2ccccc2Cl)CC1	.	.	.	.	.	.
Cc1cc2nc(-c3ccc(SCC(=O)N4CCOCC4)nc3)[nH]c2cc1C	.	.	.	.	/	2.2
CCOC(=O)N1CCC(NC(=O)c2ccc(CS(=O)(=O)c3ccccc3C)o2)CC1	.	.	.	.	.	.
COc1ccc(NC(=O)c2oc3ccccc3c2NC(=O)COc2ccccc2OC)c(OC)c1	.	.	.	.	/	5.01
CCN(CC)C(=O)CSc1nnc(-c2ccccn2)n1-c1ccc(C)c(C)c1	.	.	.	.	.	.
COc1cc(OC)c(-c2nn3c(-c4ccco4)nnc3s2)cc1OC	.	.	.	.	/	3.4
SMILES	A340 absorber	PMK inhibit	MK inhibit	NADH coupling	DPM-DC inhibit	Fluor 339 460
COCCn1cc(C(=O)N2CCC(C)CC2)c2c3ccccc3n(C)c2c1=O	.	.	.	.	/	4.8
CC1(C)C(C=C(Cl)Cl)C1C(=O)N1CCN(c2ccccc2)CC1 (centres undefined)	.	.	.	.	+	.
CC(=O)Nc1ccc2oc(-c3cc(F)c(F)cc3Cl)nc2c1	.	.	.	.	/	3.81
CC(=O)c1c(C)[nH]c(C(=O)OCCCCN2C(=O)c3ccccc3C2=O)c1C	.	.	.	.	.	.
CCC(=O)N1CN(S(=O)(=O)c2ccc(C)cc2)CC1C (centres undefined)	.	.	.	.	.	.
COC(=O)c1cc(COc2ccc3oc(C)c(C(=O)OC)c3c2)c(C)o1	.	.	.	.	.	.
COc1nc(-c2ccccc2)ccc1-c1noc(-c2cccnc2)n1	.	.	.	.	/	3.5
CN(C)c1oc(-c2ccco2)nc1C#N	.	.	.	.	/	3.96
CCOC(=O)N1CCC(NC(=O)c2ccc3c(c2)sc2nc(-c4ccccc4)cn23)CC1	.	.	.	.	.	2
CON(C)c1nc(OCCNC(=O)COc2ccc(Cl)cc2C)nc(N(C)C)n1	.	.	.	.	.	.
CSc1nnc(-c2ccc(O)cc2)n1C	.	.	.	.	.	.
O=C(O)CSCC(=O)NCc1ccccc1	.	.	.	.	.	.
COc1ccc(CCNC(=O)CN2CCCc3ccccc32)cc1OC	.	.	.	.	.	.
O=C1c2ccccc2NC2CCCCC12 (centres undefined)	.	.	.	.	.	.
CC(Sc1ncc(C#N)c(N)n1)C(=O)Nc1ccccc1 (centres undefined)	.	26	.	.	.	.
CN1CCN(CCCNC(=O)C2CCN(c3nnc(-n4cccc4)s3)CC2)CC1	.	.	.	.	.	.
CC1(C)Oc2ccc(C(=O)NC3CCCC3)cc2N(CC(=O)NC2CCCCC2)C1=O	.	.	.	.	.	.
c1ccc(C(c2nnnn2C2CCCC2)N2CCCCCC2)nc1 (centres undefined)	.	.	.	.	.	.
CC1(C)CC(=O)c2cc(OCC(=O)NCCCN3CCN(c4ccc(F)cc4)CC3)ccc2O1	.	.	.	.	.	3.65
O=C(Nc1cccc(Cl)c1)Nc1ccc2c(c1)OCO2	.	.	.	.	.	.
Nc1c(C(=O)Nc2ccc(Cl)cc2)oc2ccccc12	.	.	.	.	/	2.1
COc1ccc(-c2ncc3ccccn23)cc1	.	.	.	.	/	3.23
CCSc1ccc2nnc(-c3ccc(F)cc3)n2n1	.	.	.	.	.	2.04
CCOC(=O)CSc1cc(C)nc(NC(C)=O)n1	.	.	.	.	.	.
CC(=O)c1cccc(NC(=O)c2ccc(Br)o2)c1	.	.	.	.	.	.
Cn1nc(-c2ccc(Cl)cc2)c2cc(C(=O)NCCN3CCOCC3)sc21	.	.	.	.	/	2.1
COc1ccccc1NC(=O)C1=C(C)Nc2nc(-c3cccs3)nn2C1c1cccnc1 (centres undefined)	.	.	.	.	.	.
COc1ccccc1N1CCN(CC(O)c2ccc3cc[nH]c3c2)CC1 (centres undefined)	.	.	.	.	.	.
